The list is not random: actives were taken first. Their share in the collection is about 21%.
Shiga toxin inh: blocks Shiga toxin action in Vero cells. Vero cells, Shiga toxin protein synthesis inhibition reporter. inhibition, % at 38.7 µM. 9.2% of 290,000 active. AID 2315; in the data active = inhibition mostly above about 28%, no sharp cut-off; inactive = mostly below about 43%
Pf growth 96h: P. falciparum growth inhibition at 96 hours | P. falciparum luciferase reporter growth, 96 h | Potency, µM (titrated, usually from 28.7 µM), most hits filed as inhibitors | 6.9% of 320,000 active | AID 504834
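Compounds incubated with erythrocytes infected by luciferase-expressing P. falciparum (2% hematocrit, 0.05% parasitemia final) for 96 hours, 37 C in 5% CO2. Growth inhibition scored as decreased luciferase luminescence.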
Pf growth 48h: inhibits P. falciparum growth in the first generation, 48 h; Potency, µM (series often up to 28.7 µM), most hits filed as inhibitors; 5.9% of 310,000 active; P. falciparum luciferase growth in erythrocytes, 48 h
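Compounds are pin-transferred into medium, infected erythrocytes (2% hematocrit, 0.1% parasitemia final) are added, and plates sit one parasite generation at 37 C in 5% CO2. Detection reagent is then added and luminescence measured.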
CHX counter: counter-screen for Shiga toxin inhibitors: cycloheximide protein synthesis inhibition; max response, %; 12% of 300,000 active; cell reporter, cycloheximide protein synthesis inhibition counterscreen; AID 2314; in the data active = max response mostly above about 13%, no sharp cut-off; inactive = mostly below about 14%; also: read at 38.3 µM for the half of the compounds with a filed dose
Numbers stand for hits; – = inactive; ? = inconclusive; · = not tested or not shown; ! = not active in a repeat; [ ] = remark or other dose. Unless noted, calls follow the shape of the dose curve; as a rule, active = well fitted inhibition curve with a large enough effect; inconclusive = small, poorly fitted or top-dose-only effect, or another doubt; inactive = no such curve, though single readings can be large or run the other way.

SMILES	Shiga toxin inh	Pf growth 96h	Pf growth 48h	CHX counter
Cc1ccc(CN2CCN(/N=C\C=C\c3ccccc3)CC2)cc1	–	–	–	–
COc1ccc(CNC(=O)C2CC(c3ccccc3[N+](=O)[O-])=NO2)cc1 (stereo not given)	65	–	–	29
Cc1nc(NC(=O)/C=C/c2ccccc2)sc1C(=O)Nc1ccc(Cl)cc1	–	–	?	–
Cc1cccc(OCCn2nc(C(=O)O)c3ccccc3c2=O)c1	–	–	·	–
CC1CC(NC(=O)c2cc3c(=O)n4ccccc4nc3n2C)CC(C)(C)C1 (stereo not given)	–	–	11.7µM	–
CCN(CC)C(=O)CC(c1cc(OC)c(OC)c(OC)c1)c1c(OC)cc(OC)c2c(-c3ccccc3)cc(=O)oc12 (stereo not given)	–	4.15µM	4.65µM	–
COC(=O)c1ccccc1NC(=O)C(C)c1ccc([N+](=O)[O-])cc1 (stereo not given)	–	?	–[5.75 µM]	–
O=C(NNC(=S)Nc1ccc(Cl)c(Cl)c1)c1ccccn1	87.3	?	2.33µM	36.5
CCCCCCCCCCOC(=O)C[N+](C)(C)C/C=C(/C)Cl	–	2.33µM	?	–
CCOc1ccccc1N1CCN(C(=O)c2ccc(OCC(=O)N3CCOCC3)c(OC)c2)CC1	–	–	–	–
Cc1cc(/C=C(/C#N)c2nc3ccccc3[nH]2)c(C)n1-c1cc(C(=O)O)cc(C(=O)O)c1	–	–	–	–
O=C(Nc1nc2c(s1)CCCC2)c1cc(-c2ccncc2)nc2ccccc12	–	–	–	–
O=[N+]([O-])c1cccc(-c2nn(-c3ccccc3)cc2CO)c1	–	0.47µM	–	12
CC(O)c1nc2cc([N+](=O)[O-])ccc2n1Cc1ccccc1 (stereo not given)	–	–	13µM	–
COc1ccc(C(=O)/C=C/Nc2ccc(S(N)(=O)=O)cc2)cc1OC	–	?	–	14
CCCCCn1c(-c2ccco2)nc2nc3ccccc3nc21	–	?	?	9.2
CCOC(=O)N1CCN(c2c(NCC3CCN(Cc4cccc(C)c4)CC3)c(=O)c2=O)CC1	–	6.6µM	–	–
CC(=O)Oc1c(C)c(OC(C)=O)c2c(c1C(C)=O)OC1CC(=O)C(C(C)=O)=C(O)C21C (stereo not given)	–	12µM	8.3µM	–
O=S(=O)(c1ccc(NC(=S)NCc2ccncc2)cc1)N1CCCCC1	–	–	?	–
CC[C@@]1(c2ccccc2OC)C(=O)N(C(=O)OC)N1C(=O)OC	24	?	–	25
NC(=O)OC[C@H](O)COc1ccc(Cl)cc1	·	–	–	·
O=c1c2oc3ccccc3c2ncn1Cc1ccc(F)cc1	–	?	?	–
Cc1ccc(Cn2nnc3c(=O)[nH]c(C4CCN(S(=O)(=O)Cc5ccccc5)CC4)nc32)cc1	78	–	?	31
COc1cccc(N2CCN(C(=O)c3ccc(CS(=O)c4ccc(Cl)cc4)o3)CC2)c1 (stereo not given)	–	13µM	?	–
Clc1cccc(CSc2ncn(-c3ccccc3)n2)c1	35.3	–	–	22.7
SMILES	Shiga toxin inh	Pf growth 96h	Pf growth 48h	CHX counter
CCOc1ccc(NC(=O)c2cc(SC)ccc2Cl)cc1	–	–	–	–
CC(=O)Oc1cccc(C)c1	182.6!	–	–	75.3!
O=C(CCCOc1ccccc1)NCC1CCCO1 (stereo not given)	–	–	–	28
COc1ccc(OC)c(NC(=O)CSc2nnc(CNC(=O)c3cccs3)o2)c1	–	?	–	–
c1ccc(N2CCN(c3cnccn3)CC2)nc1	–	–	–	–
C#CCOCCOCCOCCNc1nc(N2CCN(C(=O)[C@H]([C@@H](C)CC)n3cc([C@@H](N)CO)nn3)CC2)nc(N2CCN(C(=O)[C@H](Cc3cc4ccccc4[nH]3)n3cc([C@@H](N)Cc4ccc(O)cc4)nn3)CC2)n1	–	2.94µM	–	–
O=C(C1COc2ccccc2O1)N1CCN(c2ccccc2Cl)CC1 (stereo not given)	–	?	–	–
CCOC(=O)C(=CNc1cscc1S(=O)(=O)C(C)C)C(=O)OCC	–	?	?	–
O=C(O)[C@@H]1CCCN1C(=O)c1ccccc1N1C(=O)[C@@H]2Cc3c([nH]c4ccccc34)C(c3cccc(Cl)c3)N2C1=O (stereo not given in full)	–	10.4µM	?	–
COc1ccc(COc2cc(-c3cccc(OC)c3)nc3ccc(NC(=O)c4ccc(C)cc4)cc23)cc1	–	3.3µM	?	–
O=C1CCCC2=C1C(c1cccs1)Nc1ccc3ncccc3c12 (stereo not given)	–	–	–	–
COc1ccc(C(=O)C2CCN(C(=S)Nc3ccc(F)cc3)CC2)cc1	–	?	–	–
O=C(CNC(=O)C1CCCCC1)OCC(=O)c1ccc(Br)cc1	56.3	–	–	41.0
COc1ccc(CC(=O)NNc2ncnc3c2cnn3-c2ccccc2)cc1	–	–	–	–
COc1ccccc1-n1c(-c2cn(C)nc2C)n[nH]c1=S	–	–	–	–
Oc1cccc(C=NCc2ccccc2)c1O	–	?	–	–
C/C(=N/Oc1nc(C)cc(C)n1)c1ccc(Br)cc1	–	–	·	–
O=C(Nc1cnn(Cc2ccc(F)cc2)c1)c1cnccn1	–	?	–	17
Cc1noc(C)c1CN(C(=S)NC1CC2CCC1C2)c1ccccc1 (stereo not given)	–	–	12µM	–
Cc1ccc(NC(=S)Nc2ccccn2)cc1C	85	?	?	65
CC(=O)Nc1ccc(C(=O)OCC(=O)N(Cc2ccccc2)C(C)(C)C)cc1	–	?	·	–
COc1ccccc1N1CCN(C(CNC(=O)c2ccc3c(c2)OCO3)c2cccnc2)CC1 (stereo not given)	–	–	?	15.0
O=C(CNC(=O)c1cccs1)Nc1ccc2c(c1)OCCO2	·	–	–	·
Nc1ccc2nc(CCCCCCc3nc4ccc(N)cc4[nH]3)[nH]c2c1	–	–	?	–
OCC1OC(n2cnc3ccccc32)CC1O (stereo not given)	–	–	–	–
SMILES	Shiga toxin inh	Pf growth 96h	Pf growth 48h	CHX counter
CN(C(=O)CS(=O)(=O)c1cn(CC(=O)N2CCCCC2)c2ccccc12)c1ccccc1	–	?	?	–
COc1ccccc1-n1c(CCC(=O)O)ccc1-c1ccccc1	35.8	–	–	31.9
COc1ccc(CCNC(N)=S)cc1OC	–	10µM	–	–
COc1ccc([C@]23Cc4cc(C#N)ccc4C(O2)C2=C(CC4(CCCCC4)OC2=O)O3)cc1	–	0.76µM	?	–
Cc1cc2c(cc1S(=O)(=O)N1CC(C)CC(C)C1)OCC(=O)N2 (stereo not given)	–	–	–	–
COC(=O)c1cc2c(s1)-c1ccc(OC)cc1CC2	115.2	–	–	54.6
CCOc1ccc(NC(=O)c2ccc(NCC(=O)N3CCCCCC3)cc2)cc1	–	–	–	27
Cc1ccc(S(=O)(=O)Oc2ccc(/C=N/NC(=O)c3nn(C)cc3Cl)cc2)cc1	–	?	?	–
O=C(N=Nc1c(O)[nH]c2ccccc12)c1ccco1	65.1	?	–	45.1
CCN(CC)CCN(Cc1cc2cc3c(cc2[nH]c1=O)OCO3)C(=S)NCCOC	·	–	–	–
COc1ccc(-c2csc(NC(=O)CN3C(=O)CCC3=O)n2)cc1	–	–	–	–
Cc1cc2nnn(-c3nnc(-c4ccccc4)c4ccccc34)c2cc1C	–	8.3µM	?	–
CCCC(c1nnnn1Cc1ccco1)N1CCN(C2CCCC2)CC1 (stereo not given)	–	12µM	–	–
COc1ccc(C2=NS(=O)(=O)N(C)C(C(=O)N3CCC(C(N)=O)CC3)=C2)cc1	–	–	–	–

Screens as filed in PubChem.
